Results: the supplement of paper PMC11732987, “Enantioselective OTUD7B fragment discovery through chemoproteomics screening and high-throughput optimisation” (Communications Chemistry, 2025)
Values without a mark were called inactive.

Tests used:
Assay in all cases: log2 ratio of Biotin-Ahx-Ub-VS probe labelling (fragment/DMSO); higher = less target engagement (more negative = stronger competition), active = hit call of the paper (q ≤ 0.05, log2 ratio ≤ -1)
Settings in all cases: compound concentration: 200 uM; treatment time: 3 h
ALG13 = target: T1, ALG13 (UniProt Q9NP73)
T1 sequence (whole entry): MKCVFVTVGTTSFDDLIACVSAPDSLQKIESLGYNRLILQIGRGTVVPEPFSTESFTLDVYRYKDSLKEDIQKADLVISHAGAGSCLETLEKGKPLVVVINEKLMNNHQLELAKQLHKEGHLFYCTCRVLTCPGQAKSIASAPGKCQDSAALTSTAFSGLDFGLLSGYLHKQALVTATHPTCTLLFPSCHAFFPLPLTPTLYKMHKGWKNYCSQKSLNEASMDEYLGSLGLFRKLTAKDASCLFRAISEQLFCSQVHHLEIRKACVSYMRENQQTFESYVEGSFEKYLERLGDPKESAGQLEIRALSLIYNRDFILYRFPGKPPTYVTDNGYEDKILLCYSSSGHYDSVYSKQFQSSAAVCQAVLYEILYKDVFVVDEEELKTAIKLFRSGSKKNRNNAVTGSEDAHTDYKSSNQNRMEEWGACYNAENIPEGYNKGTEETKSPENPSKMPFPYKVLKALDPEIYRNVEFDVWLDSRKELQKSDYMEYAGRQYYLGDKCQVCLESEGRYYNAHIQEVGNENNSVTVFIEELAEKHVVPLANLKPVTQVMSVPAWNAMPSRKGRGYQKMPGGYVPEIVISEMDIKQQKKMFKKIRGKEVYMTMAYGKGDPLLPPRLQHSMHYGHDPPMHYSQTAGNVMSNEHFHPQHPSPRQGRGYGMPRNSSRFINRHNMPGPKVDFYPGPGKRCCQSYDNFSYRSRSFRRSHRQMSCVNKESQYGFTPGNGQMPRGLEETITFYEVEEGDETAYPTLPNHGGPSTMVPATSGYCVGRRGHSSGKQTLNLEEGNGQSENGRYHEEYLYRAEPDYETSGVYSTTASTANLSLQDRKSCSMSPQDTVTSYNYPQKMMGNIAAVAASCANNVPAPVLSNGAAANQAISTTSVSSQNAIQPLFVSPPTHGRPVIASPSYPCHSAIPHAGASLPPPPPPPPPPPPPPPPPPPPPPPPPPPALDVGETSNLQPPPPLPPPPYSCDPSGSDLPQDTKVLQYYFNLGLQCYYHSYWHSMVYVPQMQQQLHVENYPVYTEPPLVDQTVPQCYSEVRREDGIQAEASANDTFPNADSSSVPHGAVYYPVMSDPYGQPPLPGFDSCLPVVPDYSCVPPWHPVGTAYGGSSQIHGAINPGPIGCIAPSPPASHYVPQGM
How it was run: (§1)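 HEK293T lysate (495 µg per sample, in Tris/CHAPS/IGEPAL buffer with protease inhibitors) was exposed in triplicate for 3 h to fragment at 200 µM or to vehicle, then to Biotin-Ahx-Ub-VS at 0.5 µM final for 1 h. Labelled DUBs were enriched on NeutrAvidin, digested with LysC and trypsin, and analysed by diaPASEF LC-MS/MS. Spectronaut label-free quantities were normalised to the global median, and values are average log2 ratios of fragment over vehicle from an unpaired t-test. Only proteins with ≥2 unique peptides were used.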

ATXN3 = ATXN3 (UniProt P54252)
How it was run: as §1

BAP1 = target: T2, BAP1 (UniProt Q92560)
T2 sequence (whole entry): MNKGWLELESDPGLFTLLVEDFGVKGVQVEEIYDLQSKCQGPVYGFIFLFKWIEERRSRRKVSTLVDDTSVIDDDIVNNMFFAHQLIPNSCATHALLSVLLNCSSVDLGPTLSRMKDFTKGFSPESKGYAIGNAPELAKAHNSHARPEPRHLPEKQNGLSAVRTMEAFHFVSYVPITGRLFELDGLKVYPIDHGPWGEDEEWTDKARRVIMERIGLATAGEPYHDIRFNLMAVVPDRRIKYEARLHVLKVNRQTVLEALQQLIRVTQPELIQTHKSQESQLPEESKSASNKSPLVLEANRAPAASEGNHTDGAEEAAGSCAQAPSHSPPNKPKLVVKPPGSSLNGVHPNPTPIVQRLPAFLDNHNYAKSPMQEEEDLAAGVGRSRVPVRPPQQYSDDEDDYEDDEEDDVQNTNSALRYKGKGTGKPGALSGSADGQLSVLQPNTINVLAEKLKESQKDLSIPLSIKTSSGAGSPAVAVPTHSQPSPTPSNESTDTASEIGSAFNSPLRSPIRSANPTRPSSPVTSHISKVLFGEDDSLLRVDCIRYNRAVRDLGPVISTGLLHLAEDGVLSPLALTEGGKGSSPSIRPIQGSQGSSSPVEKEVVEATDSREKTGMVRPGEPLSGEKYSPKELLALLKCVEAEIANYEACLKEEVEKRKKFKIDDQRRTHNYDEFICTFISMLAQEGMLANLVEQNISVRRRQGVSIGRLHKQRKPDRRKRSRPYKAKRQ
How it was run: as §1

EIF3F = EIF3F (UniProt O00303)
How it was run: as §1

EIF3H = EIF3H (UniProt O15372)
How it was run: as §1

FAM105A = target: T3, FAM105A (UniProt Q9NUU6)
T3 sequence (whole entry): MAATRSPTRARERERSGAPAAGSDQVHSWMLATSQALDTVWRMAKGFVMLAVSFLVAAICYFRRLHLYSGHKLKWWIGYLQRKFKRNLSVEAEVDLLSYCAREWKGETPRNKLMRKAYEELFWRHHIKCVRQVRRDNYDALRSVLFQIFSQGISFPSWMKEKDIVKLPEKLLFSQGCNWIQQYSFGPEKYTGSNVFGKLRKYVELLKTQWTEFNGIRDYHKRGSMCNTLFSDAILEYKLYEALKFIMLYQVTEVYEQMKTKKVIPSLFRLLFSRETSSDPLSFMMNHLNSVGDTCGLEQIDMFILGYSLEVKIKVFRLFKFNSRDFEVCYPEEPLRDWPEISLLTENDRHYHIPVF
How it was run: as §1

OTUB1 = OTUB1 (UniProt Q96FW1)
How it was run: as §1

OTUD4 = target: T4, OTUD4 (UniProt Q01804)
T4 sequence (whole entry): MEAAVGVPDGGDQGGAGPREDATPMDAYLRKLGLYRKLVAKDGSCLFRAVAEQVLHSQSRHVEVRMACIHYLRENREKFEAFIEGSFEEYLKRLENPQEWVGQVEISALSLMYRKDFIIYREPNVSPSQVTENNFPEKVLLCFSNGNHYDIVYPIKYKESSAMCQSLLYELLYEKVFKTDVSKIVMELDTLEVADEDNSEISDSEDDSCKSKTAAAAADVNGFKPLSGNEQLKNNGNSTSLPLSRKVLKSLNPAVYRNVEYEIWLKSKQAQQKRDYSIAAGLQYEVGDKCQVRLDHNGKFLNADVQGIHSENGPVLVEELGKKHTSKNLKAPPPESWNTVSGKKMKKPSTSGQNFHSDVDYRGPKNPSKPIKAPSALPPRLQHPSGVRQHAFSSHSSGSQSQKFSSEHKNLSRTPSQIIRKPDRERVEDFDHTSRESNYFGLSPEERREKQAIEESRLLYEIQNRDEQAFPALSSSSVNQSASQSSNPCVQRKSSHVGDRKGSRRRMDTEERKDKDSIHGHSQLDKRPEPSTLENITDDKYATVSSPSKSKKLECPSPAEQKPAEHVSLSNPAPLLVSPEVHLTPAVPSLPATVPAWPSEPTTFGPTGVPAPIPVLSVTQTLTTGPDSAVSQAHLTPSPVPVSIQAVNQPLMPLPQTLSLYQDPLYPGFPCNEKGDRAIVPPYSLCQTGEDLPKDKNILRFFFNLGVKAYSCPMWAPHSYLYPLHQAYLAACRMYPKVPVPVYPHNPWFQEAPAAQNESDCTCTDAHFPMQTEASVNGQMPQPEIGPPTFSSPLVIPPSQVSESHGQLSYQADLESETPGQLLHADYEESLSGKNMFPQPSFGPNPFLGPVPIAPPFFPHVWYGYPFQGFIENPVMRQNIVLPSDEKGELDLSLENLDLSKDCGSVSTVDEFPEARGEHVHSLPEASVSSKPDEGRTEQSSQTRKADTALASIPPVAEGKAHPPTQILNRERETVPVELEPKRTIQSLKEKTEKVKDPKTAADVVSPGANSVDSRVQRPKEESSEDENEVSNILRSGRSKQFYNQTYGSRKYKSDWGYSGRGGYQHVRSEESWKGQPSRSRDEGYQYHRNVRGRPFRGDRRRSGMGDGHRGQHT
How it was run: as §1

OTUD5 = target: T5, OTUD5 (UniProt Q96G74)
T5 sequence (whole entry): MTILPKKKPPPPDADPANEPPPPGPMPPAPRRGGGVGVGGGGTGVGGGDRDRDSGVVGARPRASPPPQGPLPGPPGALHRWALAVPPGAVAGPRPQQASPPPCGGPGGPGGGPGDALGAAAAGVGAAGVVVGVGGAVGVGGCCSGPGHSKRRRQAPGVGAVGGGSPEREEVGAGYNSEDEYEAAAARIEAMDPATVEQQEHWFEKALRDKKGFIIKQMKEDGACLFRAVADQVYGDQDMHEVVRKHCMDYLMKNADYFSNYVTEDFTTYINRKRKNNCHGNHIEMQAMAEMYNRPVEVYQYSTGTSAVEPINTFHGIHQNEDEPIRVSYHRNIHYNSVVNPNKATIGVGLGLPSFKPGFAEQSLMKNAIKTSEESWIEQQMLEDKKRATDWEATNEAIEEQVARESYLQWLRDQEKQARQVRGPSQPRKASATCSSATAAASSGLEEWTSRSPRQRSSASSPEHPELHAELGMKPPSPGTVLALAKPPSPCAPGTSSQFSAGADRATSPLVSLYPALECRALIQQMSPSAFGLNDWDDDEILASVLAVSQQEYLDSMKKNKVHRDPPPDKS
How it was run: as §1

Chain of ATXN3 (P54252 whole entry): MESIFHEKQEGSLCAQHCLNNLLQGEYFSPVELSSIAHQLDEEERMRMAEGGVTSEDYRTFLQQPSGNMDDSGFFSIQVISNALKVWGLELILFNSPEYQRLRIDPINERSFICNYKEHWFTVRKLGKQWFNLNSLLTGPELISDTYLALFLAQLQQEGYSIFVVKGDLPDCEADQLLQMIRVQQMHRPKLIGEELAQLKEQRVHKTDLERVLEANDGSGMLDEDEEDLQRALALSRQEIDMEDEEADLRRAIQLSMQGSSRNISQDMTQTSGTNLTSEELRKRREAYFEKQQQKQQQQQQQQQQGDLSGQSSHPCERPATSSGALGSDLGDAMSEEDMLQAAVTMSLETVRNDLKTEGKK
Chain of OTUB1 (Q96FW1 whole entry): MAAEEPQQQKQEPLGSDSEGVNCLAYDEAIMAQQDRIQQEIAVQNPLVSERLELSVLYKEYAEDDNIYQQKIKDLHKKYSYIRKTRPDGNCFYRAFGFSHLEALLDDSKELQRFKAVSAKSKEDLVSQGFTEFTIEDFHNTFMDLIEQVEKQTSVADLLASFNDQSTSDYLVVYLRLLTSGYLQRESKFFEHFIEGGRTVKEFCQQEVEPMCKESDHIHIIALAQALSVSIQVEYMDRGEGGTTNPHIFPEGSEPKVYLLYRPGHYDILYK
Chain of EIF3F (O00303 whole entry): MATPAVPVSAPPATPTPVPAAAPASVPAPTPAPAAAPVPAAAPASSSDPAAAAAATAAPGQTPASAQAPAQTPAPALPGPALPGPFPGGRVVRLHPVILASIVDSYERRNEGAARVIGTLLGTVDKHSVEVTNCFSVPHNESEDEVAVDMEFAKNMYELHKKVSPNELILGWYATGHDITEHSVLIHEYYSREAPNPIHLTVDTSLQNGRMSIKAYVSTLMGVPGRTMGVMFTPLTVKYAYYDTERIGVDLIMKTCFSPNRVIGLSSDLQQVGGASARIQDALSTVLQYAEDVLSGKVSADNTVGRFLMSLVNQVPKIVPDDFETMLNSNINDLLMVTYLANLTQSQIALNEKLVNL
Chain of EIF3H (O15372 whole entry): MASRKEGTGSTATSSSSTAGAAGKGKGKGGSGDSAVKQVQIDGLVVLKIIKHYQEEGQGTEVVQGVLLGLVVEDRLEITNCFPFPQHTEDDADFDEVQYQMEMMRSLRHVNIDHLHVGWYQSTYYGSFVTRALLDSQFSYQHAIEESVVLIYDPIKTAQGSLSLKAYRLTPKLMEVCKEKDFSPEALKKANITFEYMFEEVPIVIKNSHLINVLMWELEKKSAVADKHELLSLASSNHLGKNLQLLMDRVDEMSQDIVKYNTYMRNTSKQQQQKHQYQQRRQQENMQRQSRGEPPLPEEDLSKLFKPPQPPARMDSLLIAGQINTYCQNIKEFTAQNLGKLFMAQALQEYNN

O=C(CCl)NCc1cccc(N2CCCC2=O)c1
log2 ratio of Biotin-Ahx-Ub-VS probe labelling (ALG13): -0.0431 | log2 ratio of Biotin-Ahx-Ub-VS probe labelling (ATXN3): -0.37 | log2 ratio of Biotin-Ahx-Ub-VS probe labelling (BAP1): -3.09 (active) | log2 ratio of Biotin-Ahx-Ub-VS probe labelling (EIF3F): 0.179 | log2 ratio of Biotin-Ahx-Ub-VS probe labelling (EIF3H): 0.112 | log2 ratio of Biotin-Ahx-Ub-VS probe labelling (FAM105A): -0.0389 | log2 ratio of Biotin-Ahx-Ub-VS probe labelling (OTUB1): 0.122 | log2 ratio of Biotin-Ahx-Ub-VS probe labelling (OTUD4): -0.18 | log2 ratio of Biotin-Ahx-Ub-VS probe labelling (OTUD5): -0.358
